# Data reported in PubChem BioAssay (Tox21).
# Inconclusive results are not listed. A call without a number means that no potency is given here. Unmarked numbers belong to inactive results. Activity calls are given as the source filed them. Unless noted, the call rests on the fitted dose curve; in most records, active means well fitted curve in the direction sought with a large enough effect in the repeat runs; inconclusive means weak or mixed curves; inactive means no such curve, though single readings can be large; an effect the other way counts as inactive or inconclusive.
# How the values were obtained:
# [1] = qHTS assay to identify small molecule antagonists of the estrogen related receptor (ERR) signaling pathway from Tox21 library - cell viability counter screen (AID 1224834); conditions: ERR reporter cells viability, CellTiter-Fluor, 17.5 h; series mostly up to 92.4 µM; further: nearly all actives have a fitted effect of over 30% in size; further: potency means the concentration at half of the fitted maximal effect
# Summary of the method: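 Seeded ERR cells were rested 6 h at 37 C/5% CO2 before compounds, positive and negative controls or DMSO were added. Incubation continued for 17.5 h, and viability was then quantified by CellTiter-Fluor fluorescence.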
# [2] = biological target: Luciferin 4-monooxygenase (Photinus pyralis) (UniProt P08659); test: qHTS assay to identify small molecule inhibitors of firefly luciferase (AID 1224835); further: nearly all actives have a fitted effect of over 25% in size; conditions: purified P. pyralis luciferase, luminescence inhibition; series mostly up to 115 µM
# Summary of the method: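 Quantitative HTS format; KM concentrations of both substrates. Purified P. pyralis FLuc activity quantified from luminescence images.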
# [3] = qHTS assay to identify small molecule agonists of the constitutive androstane receptor (CAR) signaling pathway - cell viability counter screen (AID 1224836); conditions: HepG2-CYP2B6-hCAR viability, CellTiter-Fluor, 23 h, PK11195 added to every well; series mostly up to 92.4 µM; further: nearly all actives have a fitted effect of over 45% in size
# Summary of the method: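 Multiplexed viability check: HepG2-CYP2B6-hCAR cells, 15-point compound dosing, 0.75 uM PK11195 final, 23 h at 37 C, CellTiter-Fluor fluorescence.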
# [4] = qHTS assay to identify small molecule antagonists of the constitutive androstane receptor (CAR) signaling pathway - cell viability counter screen (AID 1224837); conditions: HepG2-CYP2B6-hCAR viability, CellTiter-Fluor, 23 h, co-treated with 50 nM CITCO; series mostly up to 92.4 µM; further: nearly all actives have a fitted effect of over 45% in size
# Summary of the method: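 To flag cytotoxic false antagonists, HepG2 hCAR/CYP2B6-2.2kb cells were treated 23 hr with 15-concentration compound series and 50 nM CITCO at 37 C/5% CO2; CellTiter-Fluor fluorescence was the measured end point.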
# [5] = qHTS assay to identify small molecule antagonists of the estrogen related receptor signaling pathway with the pleiotropic PPARgamma coactivator (PGC) from Tox21 10K library (AID 1224841; call rule not given here; further: actives are mostly falling curves and most rising ones were filed inactive; nearly all actives have a fitted effect of over 50% in size; further: potency means the concentration at half of the fitted maximal effect); conditions: PGC/ERR reporter cell line, ONE-Glo luciferase, 18 h; series mostly up to 92.4 µM
# Summary of the method: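 Test chemicals dissolved in DMSO were applied to pre-incubated (6 h) PGC/ERR cells at 2,000 cells/well for an 18 h, 37 C treatment; reporter luminescence was then read using One-Glo.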
# [6] = qHTS assay to identify small molecule agonists of the estrogen related receptor signaling pathway with the pleiotropic PPARgamma coactivator (PGC) from Tox21 10K library (AID 1224842); conditions: PGC/ERR reporter cell line, luciferase ONE-Glo, 18 h; series mostly up to 92.4 µM; further: nearly all actives have a fitted effect of over 15% in size
# Summary of the method: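 PGC/ERR reporter cells (NTP line) were seeded 2,000 per well, rested 6 h at 37 C/5% CO2, then pin-dosed with compounds in DMSO for 18 h at 37 C; luciferase read by One-Glo luminescence after 30 min at room temperature.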
# [7] = biological target: Nuclear receptor subfamily 1 group I member 3 (Homo sapiens) (UniProt Q14994); test: qHTS assay to identify small molecule antagonists of the constitutive androstane receptor (CAR) signaling pathway (AID 1224838); conditions: HepG2-CYP2B6-hCAR luciferase, CITCO-stimulated, 24 h; series mostly up to 92.4 µM;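 further: HepG2 cells stably expressing hCAR with CYP2B6 luciferase reporter stimulated by CITCO; nearly all actives have a fitted effect of over 40% in size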
# Summary of the method: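 Human hepatoma HepG2 cells expressing hCAR and a CYP2B6 promoter (2.2 kb) luciferase construct; compound titration (15 points) with 50 nM CITCO final, 24 h at 37 C/5% CO2; luminescence via ONE-Glo after 30 min at room temperature.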
# [8] = biological target: Nuclear receptor subfamily 1 group I member 3 (Homo sapiens) (UniProt Q14994); test: qHTS assay to identify small molecule agonists of the constitutive androstane receptor (CAR) signaling pathway (AID 1224839); conditions: HepG2 hCAR CYP2B6-luciferase, agonist mode, 24 h; series mostly up to 42.5 µM;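 further: HepG2 cells stably carrying human CAR and a CYP2B6 luciferase reporter; nearly all actives have a fitted effect of over 15% in size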
# Summary of the method: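 Using human hepatoma HepG2 cells engineered with hCAR and a CYP2B6-2.2kb reporter, 15-concentration compound series were incubated 24 h alongside PK11195 at 0.75 uM final, with luminescence quantified afterwards.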
# [9] = biological target: Thyrotropin receptor (Homo sapiens) (UniProt P16473); test: qHTS assay to identify small molecule agonists of the thyroid stimulating hormone receptor (TSHR) signaling pathway (AID 1224843; calls by dose curve; further: nearly all actives have a fitted effect of over 45% in size); conditions: TSHR-HEK293 cells, cAMP HTRF, agonist mode, 30 min; series mostly up to 92.4 µM
# Summary of the method: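 Compounds are titrated over 15 concentrations, in triplicate, onto TSHR-HEK293 cells seeded at 800/well. Plates sit 30 min at room temperature before cAMP-d2 and anti-cAMP cryptate are added; signal is read after a further hour.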
# [10] = qHTS assay to identify small molecule antagonists of the estrogen related receptor signaling pathway with the pleiotropic PPARgamma coactivator (PGC) from Tox21 10K library - cell viability counter screen (AID 1224840; active means well fitted cell-killing curve with a large enough effect in the repeat runs, not every such curve was filed as active; further: nearly all actives have a fitted effect of over 40% in size); conditions: PGC/ERR reporter cells viability, CellTiter-Fluor, 17.5 h; series mostly up to 92.4 µM
# Summary of the method: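 Seeded PGC/ERR cells (2,000/well, 6 h, 37 C/5% CO2) get compound by pin tool; 17.5 h incubation at 37 C; CellTiter-Fluor added, 30 min, fluorescence measured.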
# Nuclear receptor subfamily 1 group I member 3 (Homo sapiens), sequence (Q14994 whole entry, looked up): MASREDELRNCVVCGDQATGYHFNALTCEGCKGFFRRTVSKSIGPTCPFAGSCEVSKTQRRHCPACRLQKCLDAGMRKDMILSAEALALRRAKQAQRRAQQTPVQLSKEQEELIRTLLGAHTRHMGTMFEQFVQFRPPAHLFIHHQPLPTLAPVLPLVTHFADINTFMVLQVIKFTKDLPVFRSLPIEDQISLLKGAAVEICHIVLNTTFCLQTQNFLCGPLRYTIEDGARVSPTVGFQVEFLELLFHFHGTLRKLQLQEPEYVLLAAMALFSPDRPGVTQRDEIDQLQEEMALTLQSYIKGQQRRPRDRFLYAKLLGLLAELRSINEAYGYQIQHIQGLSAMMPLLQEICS
# Luciferin 4-monooxygenase (Photinus pyralis), sequence (P08659 whole entry, looked up): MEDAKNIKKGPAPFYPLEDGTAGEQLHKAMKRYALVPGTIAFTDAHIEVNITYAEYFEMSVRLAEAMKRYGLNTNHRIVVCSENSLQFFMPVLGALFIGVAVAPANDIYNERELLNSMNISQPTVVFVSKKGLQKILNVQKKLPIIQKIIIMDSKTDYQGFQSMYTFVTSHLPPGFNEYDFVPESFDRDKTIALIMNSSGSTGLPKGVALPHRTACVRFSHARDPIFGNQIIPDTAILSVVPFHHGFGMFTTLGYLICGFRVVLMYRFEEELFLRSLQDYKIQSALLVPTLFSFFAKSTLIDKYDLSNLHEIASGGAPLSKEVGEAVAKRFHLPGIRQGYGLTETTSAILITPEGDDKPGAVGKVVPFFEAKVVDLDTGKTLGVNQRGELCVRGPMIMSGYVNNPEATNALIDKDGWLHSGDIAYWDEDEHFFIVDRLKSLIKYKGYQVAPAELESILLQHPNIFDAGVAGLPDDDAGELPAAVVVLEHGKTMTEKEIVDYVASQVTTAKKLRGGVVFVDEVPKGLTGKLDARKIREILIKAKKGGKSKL
# Thyrotropin receptor (Homo sapiens), sequence (P16473 whole entry, looked up): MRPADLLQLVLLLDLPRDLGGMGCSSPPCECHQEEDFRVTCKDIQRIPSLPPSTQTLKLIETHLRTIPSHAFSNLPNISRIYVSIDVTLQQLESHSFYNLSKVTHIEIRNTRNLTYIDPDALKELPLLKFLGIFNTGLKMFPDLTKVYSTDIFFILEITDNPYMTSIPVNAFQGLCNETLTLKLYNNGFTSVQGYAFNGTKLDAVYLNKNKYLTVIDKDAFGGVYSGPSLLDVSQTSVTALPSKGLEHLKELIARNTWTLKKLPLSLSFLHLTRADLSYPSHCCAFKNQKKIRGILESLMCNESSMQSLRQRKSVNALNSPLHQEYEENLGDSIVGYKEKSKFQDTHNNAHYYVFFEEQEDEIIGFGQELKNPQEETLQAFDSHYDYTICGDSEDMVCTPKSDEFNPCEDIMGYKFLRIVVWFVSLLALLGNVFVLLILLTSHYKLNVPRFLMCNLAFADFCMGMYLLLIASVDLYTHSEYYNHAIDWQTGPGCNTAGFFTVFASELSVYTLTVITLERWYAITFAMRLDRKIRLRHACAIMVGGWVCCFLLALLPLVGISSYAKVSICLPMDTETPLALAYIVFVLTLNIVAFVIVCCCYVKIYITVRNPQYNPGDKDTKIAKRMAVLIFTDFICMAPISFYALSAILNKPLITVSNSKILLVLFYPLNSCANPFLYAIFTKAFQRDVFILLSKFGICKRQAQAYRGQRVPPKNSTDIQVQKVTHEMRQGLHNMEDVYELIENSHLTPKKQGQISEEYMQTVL
compound,measurement,setting,value
COc1cc2c(cc1OC)C(C(C(=O)N(CCc1ccc(OC)c(OC)c1OC)CCc1ccc(OC)c(OC)c1OC)c1ccccc1)=NCC2 (centres undefined),Potency,[1],23.7 µM (active)
same,Potency,[2],inactive
same,Potency,[3],inactive
same,Potency,[4],inactive
same,Potency,[5],23.7 µM (active)
same,Potency,[6],inactive
NC(N)=NCCC[C@H](N)C(=O)O,"viability change, negative = cytotoxic",[1],3.84% [at 8.39 µM]
same,"activity change, negative = inhibition",[2],0.418% [at 10.5 µM]
same,"viability change, negative = cytotoxic",[3],0.813% [at 8.39 µM]
same,"activity change, negative = cytotoxicity",[4],-4.98% [at 8.39 µM]
same,"activity, negative = inhibition",[5],-5.77% [at 8.39 µM]
same,activation,[6],-1.51% [at 8.39 µM]
CN(C)CCOC(c1ccccc1)c1ccc(Br)cc1 (centres undefined),Potency,[1],inactive
same,Potency,[2],inactive
same,Potency,[3],inactive
same,Potency,[7],inactive
same,Potency,[8],inactive
same,Potency,[5],inactive
same,Potency,[6],inactive
same,Potency,[9],inactive
CCNc1cc(O)ccc1C,Potency,[1],inactive
same,Potency,[2],inactive
same,Potency,[3],inactive
same,Potency,[7],inactive
same,Potency,[10],inactive
same,Potency,[5],inactive
same,Potency,[6],inactive
Cc1cc(C(=O)O)ccc1[N+](=O)[O-],Potency,[1],inactive
same,Potency,[2],inactive
same,Potency,[3],inactive
same,Potency,[4],inactive
same,Potency,[10],inactive
same,Potency,[9],inactive
COc1ccc(C)cc1[N+](=O)[O-],Potency,[1],inactive
same,Potency,[2],inactive
same,Potency,[3],inactive
same,Potency,[7],inactive
same,Potency,[8],inactive
same,Potency,[10],inactive
same,Potency,[5],inactive
same,Potency,[6],inactive
same,Potency,[9],inactive
CCC(CC)Nc1ccc(C)c(C)c1,Potency,[1],inactive
same,Potency,[2],inactive
same,Potency,[3],inactive
same,Potency,[7],inactive
same,Potency,[8],inactive
same,Potency,[10],inactive
O=P(O)(OCc1ccccc1)OCc1ccccc1,Potency,[1],inactive
same,Potency,[2],inactive
same,Potency,[3],inactive
same,Potency,[4],inactive
same,Potency,[9],inactive
CC[N+](C)(CC)CCOC(=O)C(O)(c1ccccc1)C1CCCCC1 (centres undefined),Potency,[1],inactive
same,Potency,[2],inactive
same,Potency,[3],inactive
same,Potency,[4],inactive
same,Potency,[6],inactive
same,Potency,[9],inactive
COc1cccc(N(C)C(=S)Oc2ccc3c(c2)CCCC3)n1,Potency,[1],inactive
same,Potency,[2],inactive
same,Potency,[3],inactive
same,Potency,[7],inactive
same,Potency,[8],inactive
same,Potency,[10],inactive
CCC(=O)O[C@]1(C(=O)CCl)[C@@H](C)C[C@H]2[C@@H]3CCC4=CC(=O)C=C[C@]4(C)[C@@]3(F)[C@@H](O)C[C@@]21C,Potency,[1],inactive
same,Potency,[2],inactive
same,Potency,[3],inactive
same,Potency,[7],inactive
same,Potency,[8],inactive
same,Potency,[10],inactive
same,Potency,[5],inactive
same,Potency,[6],inactive
same,Potency,[9],inactive
COc1ccc(C(=O)N2CCN(CC(=O)N3CCOCC3)CC2)cc1,Potency,[1],inactive
same,Potency,[2],inactive
same,Potency,[3],inactive
same,Potency,[4],inactive
same,Potency,[5],inactive
same,Potency,[6],inactive
same,Potency,[9],inactive
C/C=C/C=C/CO,Potency,[1],inactive
same,Potency,[2],inactive
same,Potency,[3],inactive
same,Potency,[4],inactive
same,Potency,[9],inactive
O=C(NCCO[N+](=O)[O-])c1cccnc1,Potency,[1],inactive
same,Potency,[2],inactive
same,Potency,[3],inactive
same,Potency,[7],inactive
same,Potency,[8],inactive
same,Potency,[10],inactive
same,Potency,[9],inactive
C=C(C)C(=O)OCCO,Potency,[1],inactive
same,Potency,[2],inactive
same,Potency,[3],inactive
same,Potency,[7],inactive
same,Potency,[8],inactive
same,Potency,[10],inactive
